Data from PubChem BioAssay (NCI).
This is part of a sample that, as a whole, favours compounds with a hit. Of some 83,000 tested, about 20% had one in any assay.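 Negative percent growth values reflect cell death: -40 means 40% of the cells present at the start died, and -100 means all died.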 The source made the active and inactive calls. Rule for the calls: active = growth percent below 10; inactive = the rest.

How the values were obtained:
Experiment in all cases: NCI-60 one-dose screen, 48 h (100 = growth as untreated, 0 = no growth, -100 = all killed)
Conditions in all cases: 10 µM unless noted
NCI-H23 lung = test system: NCI-H23 lung
NCI-H226 lung = test system: NCI-H226 lung
NCI-H322M lung = test system: NCI-H322M lung
HOP-62 NSCLC = test system: HOP-62 NSCLC
NCI-H460 lung = test system: NCI-H460 lung
HOP-92 NSCLC = test system: HOP-92 NSCLC
NCI-H522 lung = test system: NCI-H522 lung
A549/ATCC NSCLC = test system: A549/ATCC NSCLC
786-0 renal = test system: 786-0 renal
COLO 205 colon = test system: COLO 205 colon
DU-145 prostate = test system: DU-145 prostate
K-562 leukemia = test system: K-562 leukemia
MALME-3M melanoma = test system: MALME-3M melanoma
MDA-MB-231 breast = test system: MDA-MB-231 breast
RXF 393 renal = test system: RXF 393 renal
SF-268 CNS = test system: SF-268 CNS
SF-295 CNS = test system: SF-295 CNS
SF-539 CNS = test system: SF-539 CNS
UACC-257 melanoma = test system: UACC-257 melanoma
M14 melanoma = test system: M14 melanoma

Measured: growth

Nc1nc(N(Cc2ccccc2)c2ccccc2)c2cn[nH]c2n1
inactive: NCI-H23 lung 81.7% | NCI-H226 lung 98.3% | NCI-H322M lung 94.2% | HOP-62 NSCLC 70% | NCI-H460 lung 75.8% | HOP-92 NSCLC 62.1% | NCI-H522 lung 90.1% | A549/ATCC NSCLC 71.4% | 786-0 renal 72.3% | COLO 205 colon 58.8% | DU-145 prostate 88.2% | K-562 leukemia 23.9% | MALME-3M melanoma 62.8% | MDA-MB-231 breast 62.1% | RXF 393 renal 67.6% | SF-268 CNS 73.8% | SF-295 CNS 51.5% | SF-539 CNS 68.8% | UACC-257 melanoma 99.7% | M14 melanoma 33.5%

Cc1cc(=O)oc2cc(Oc3nc(Br)cn4c(Br)cnc34)ccc12
inactive: NCI-H23 lung 63.9% | NCI-H226 lung 53.6% | NCI-H322M lung 76.8% | HOP-62 NSCLC 51.7% | NCI-H460 lung 73.9% | HOP-92 NSCLC 37.2% | NCI-H522 lung 54.8% | A549/ATCC NSCLC 77.8% | 786-0 renal 29% | COLO 205 colon 113% | DU-145 prostate 75% | K-562 leukemia 93.6% | MALME-3M melanoma 46.9% | MDA-MB-231 breast 29.6% | RXF 393 renal 44.2% | SF-268 CNS 56.6% | SF-295 CNS 99.9% | SF-539 CNS 47.2% | UACC-257 melanoma 89.1% | M14 melanoma 82.8%

CC1=C2[C@@H](CC1)[C@]1(C)O[C@@](C3CCNCC3)(C[C@H]1OC(=O)CO)[C@H]2OC(=O)/C=C/c1ccccc1
inactive: NCI-H23 lung 84.9% | NCI-H226 lung 92.3% | NCI-H322M lung 105% | HOP-62 NSCLC 94.5% | NCI-H460 lung 94.1% | HOP-92 NSCLC 71.8% | NCI-H522 lung 83.6% | A549/ATCC NSCLC 92.2% | 786-0 renal 86.2% | COLO 205 colon 87.2% | DU-145 prostate 101% | K-562 leukemia 62.9% | MALME-3M melanoma 81% | MDA-MB-231 breast 107% | RXF 393 renal 65.4% | SF-268 CNS 87.7% | SF-295 CNS 90.9% | SF-539 CNS 91.5% | UACC-257 melanoma 85% | M14 melanoma 83.6%

COC(=O)/C(CCC=C(C)C)=C1\[C@@H](OC(C)=O)C[C@@]2(C)[C@H]1C/C(=N/O)[C@H]1[C@@]3(C)CC/C(=N\O)[C@@H](C)[C@@H]3CC[C@@]12C
active: NCI-H522 lung -57.1%
inactive: NCI-H23 lung 99.5% | NCI-H226 lung 96.8% | NCI-H322M lung 109% | HOP-62 NSCLC 105% | NCI-H460 lung 105% | HOP-92 NSCLC 95.4% | A549/ATCC NSCLC 94% | 786-0 renal 96.3% | COLO 205 colon 106% | DU-145 prostate 106% | K-562 leukemia 83.6% | MALME-3M melanoma 119% | MDA-MB-231 breast 86.5% | RXF 393 renal 104% | SF-268 CNS 89.1% | SF-295 CNS 101% | SF-539 CNS 89.4% | UACC-257 melanoma 118% | M14 melanoma 98.6%

Cc1ccc(S(=O)(=O)OC[C@]23CCC(C)(C)C[C@H]2C2=CC[C@@H]4[C@@]5(C)CCCNC(C)(C)[C@@H]5CC[C@@]4(C)[C@]2(C)CC3)cc1
active: NCI-H460 lung -60.2% | COLO 205 colon -66.5% | K-562 leukemia -20%
inactive: NCI-H23 lung 73.7% | NCI-H226 lung 81.8% | NCI-H322M lung 79.7% | HOP-62 NSCLC 78.1% | HOP-92 NSCLC 41.8% | NCI-H522 lung 62% | A549/ATCC NSCLC 34.6% | 786-0 renal 34.7% | DU-145 prostate 37.9% | MALME-3M melanoma 95.8% | MDA-MB-231 breast 45.6% | RXF 393 renal 67.9% | SF-268 CNS 69.6% | SF-295 CNS 104% | SF-539 CNS 74.8% | UACC-257 melanoma 97.4% | M14 melanoma 80.7%

O=C(N/N=C/c1ccc(Cl)cc1)c1ccc(NC(=O)c2ccccn2)cc1
active: NCI-H460 lung 4.21% | 786-0 renal 4.44%
inactive: NCI-H23 lung 54.5% | NCI-H226 lung 42.8% | NCI-H322M lung 66.4% | HOP-62 NSCLC 59.4% | HOP-92 NSCLC 51.6% | NCI-H522 lung 73.3% | A549/ATCC NSCLC 26.1% | COLO 205 colon 59.1% | DU-145 prostate 60.7% | K-562 leukemia 61% | MALME-3M melanoma 44.9% | MDA-MB-231 breast 41.4% | RXF 393 renal 64.7% | SF-268 CNS 70.5% | SF-295 CNS 56.4% | SF-539 CNS 46% | UACC-257 melanoma 63.3% | M14 melanoma 55.4%

COC12C=C/C(=C(/C(=O)OCc3csc(SC)n3)C(=O)CCCCCCCCC3(OC)C=C/C(=C(/C(=O)OCc4cnc(SC)s4)C(=O)CCCCCCCC1)O3)O2 (stereo not given)
inactive: NCI-H23 lung 15.7% | NCI-H226 lung 12% | NCI-H322M lung 46.5% | HOP-62 NSCLC 58.7% | NCI-H460 lung 27.2% | HOP-92 NSCLC 78.2% | NCI-H522 lung 24.2% | A549/ATCC NSCLC 39.8% | 786-0 renal 35.1% | COLO 205 colon 25.5% | DU-145 prostate 50.3% | K-562 leukemia 25.3% | MDA-MB-231 breast 19.1% | SF-268 CNS 44.7% | SF-295 CNS 14.8% | SF-539 CNS 27.4% | UACC-257 melanoma 56.8% | M14 melanoma 12%
active: MALME-3M melanoma -1.67% | RXF 393 renal -35.4%

Nc1cccc(-c2ccc(COc3ccc(CC4SC(=O)NC4=O)cc3)cc2)c1 (stereo not given)
inactive: NCI-H23 lung 70.5% | NCI-H226 lung 94.1% | NCI-H322M lung 89.6% | HOP-62 NSCLC 48.4% | NCI-H460 lung 43.8% | HOP-92 NSCLC 42.3% | NCI-H522 lung 29.7% | A549/ATCC NSCLC 44.8% | 786-0 renal 77.9% | COLO 205 colon 101% | DU-145 prostate 83.2% | K-562 leukemia 21.6% | MALME-3M melanoma 42.5% | MDA-MB-231 breast 73.4% | RXF 393 renal 77.7% | SF-268 CNS 70.6% | SF-295 CNS 63.8% | SF-539 CNS 64.3% | UACC-257 melanoma 71% | M14 melanoma 36.5%
